Screens from PubChem BioAssay.
hgDAF-12 ag: activates the H. glycines DAF-12 receptor ligand-binding domain | HEK293 GAL4-hgDAF12 UAS-luciferase reporter, agonist luminescence; normalized to butyrate control | 1.8% of 370,000 active | activation, % at 6.8 µM;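 active = activation above a cutoff set at the mean of all screened compounds plus 3 SD, cut at about 10% in these data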;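 also: 0% = DMSO wells and 100% = sodium butyrate wells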
DAX1 inh-1: blocks DAX1 repression of SF-1 activated StAR promoter; HEK293T StAR-luciferase reporter, SF-1/DAX-1 repression relief; inhibition, % at 6.8 µM; 1.1% of 370,000 active; AID 652010;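 active = inhibition above the mean over all tested compounds plus 3 SD, cut at about 3.6% in these data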;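 also: 0% = DAX-1 cells with DMSO and 100% = cells lacking DAX-1 with DMSO; higher inhibition means more luminescence from relief of DAX-1 repression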
ssDAF12 agonist: activators of S. stercoralis DAF-12 nuclear receptor | HEK293 ssDAF-12/GRIP1 lit1-tk-luc reporter, luminescence; % of 3 µM dafachronic acid response | activation, % at 6.8 µM | 1% of 370,000 active | AID 652126;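 active = activation above the mean over all tested compounds plus 3 SD, cut at about 0.9% in these data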;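 also: 0% = DMSO-only wells and 100% = 3 µM delta7-dafachronic acid wells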
hcDAF12 agonist: activates DAF-12 receptor from parasite H. contortus; HEK293 hcDAF-12 lit1-tk-luc reporter, luminescence; 0% DMSO, 100% Δ7-dafachronic acid; activation, % at 6.8 µM; 1.4% of 370,000 active; AID 652067;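 active = activation above the mean of all tested compounds plus 3 SD, cut at about 5.5% in these data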;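 also: 100% = response to 3 µM Δ7-dafachronic acid high control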
DAX1 inh-2: inhibitors of human orphan nuclear receptor DAX1 (NR0B1); inhibition, % at 6.75 µM; 0.99% of 340,000 active; P51843; HEK293 Gal4-DAX1 luciferase reporter, luminescence; AID 504766;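 active = inhibition above the mean over all tested compounds plus 3 SD, cut at about 4.2% in these data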;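 also: 0% = DAX1-transfected cells with DMSO and 100% = empty-vector control cells with DMSO; inhibition shows as a rise in luminescence from relieved DAX1 repression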
Target sequence (P51843 207-470 limits assumed): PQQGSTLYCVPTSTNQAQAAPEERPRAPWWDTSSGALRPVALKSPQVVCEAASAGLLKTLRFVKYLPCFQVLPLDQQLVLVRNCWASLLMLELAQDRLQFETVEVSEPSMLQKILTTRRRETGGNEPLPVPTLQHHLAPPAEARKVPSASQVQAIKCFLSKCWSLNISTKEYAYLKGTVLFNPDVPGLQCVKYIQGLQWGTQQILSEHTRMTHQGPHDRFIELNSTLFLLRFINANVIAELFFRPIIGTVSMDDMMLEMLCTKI
Active calls of the source: *. In the library only some 4.1% were active in any assay of this set; here they are far more common.

COc1cc(NC(=O)C2CCCN(S(=O)(=O)c3ccc(Cl)s3)C2)cc(OC)c1 (stereo unspecified) was read as hgDAF-12 ag -4, DAX1 inh-1 -1, ssDAF12 agonist -2 and hcDAF12 agonist -4.
`C=CCn1c(=O)c(C(=O)Nc2ccccc2C)c(O)c2ccccc21` gave hgDAF-12 ag 4, DAX1 inh-1 1, ssDAF12 agonist 1, hcDAF12 agonist 5 and DAX1 inh-2 0.
For CN(C(=O)c1cccc(NC(=O)Cc2ccc(NC(=O)C3CCN(C(=O)c4ccccc4)CC3)cc2)c1)C1CCC1 the results were hgDAF-12 ag -1, DAX1 inh-1 0, ssDAF12 agonist 1.2*, hcDAF12 agonist -1 and DAX1 inh-2 3.
For COc1ccc(C2C(C(=O)NCC3CCCO3)CCC(=O)N2c2ccc3c(c2)OCO3)cc1 (stereo unspecified) the results were hgDAF-12 ag -2, DAX1 inh-1 1, ssDAF12 agonist -1, hcDAF12 agonist -1 and DAX1 inh-2 4.4*.
For Cc1ccc(/C=N/NC(=O)c2ccco2)cc1 the results were hgDAF-12 ag 12*, DAX1 inh-1 2, ssDAF12 agonist -1 and hcDAF12 agonist 3.
Screening COC(=O)c1cc(=O)nc(NN=Cc2ccccc2O)s1 returned hgDAF-12 ag 1, DAX1 inh-1 1, ssDAF12 agonist -1 and hcDAF12 agonist 0.
Screening Cc1cc(C)cc(OCC(=O)OCC(=O)NC2CCCCCCC2)c1 returned hgDAF-12 ag 2, DAX1 inh-1 4.3*, ssDAF12 agonist -1, hcDAF12 agonist 0 and DAX1 inh-2 2.
For COc1cccc(C(=O)N[C@H](C(=O)N2CCC[C@H]2C(=O)NCc2ccccc2)C2CCCCC2)c1 the results were hgDAF-12 ag 0, DAX1 inh-1 0, ssDAF12 agonist -1 and hcDAF12 agonist -1.
`CCOC(=O)[C@]12CCCC3=C1N(CCC3)C(=O)[C@@H](CC(=O)N1CCN(C(=O)C3CC3)CC1)C2` gave hgDAF-12 ag -1, DAX1 inh-1 1, ssDAF12 agonist -1 and hcDAF12 agonist 0.
Oc1ccc(/C=N/Nc2ccc(C(F)(F)F)cn2)cc1 was read as hgDAF-12 ag 9, DAX1 inh-1 4.4*, ssDAF12 agonist 0, hcDAF12 agonist 3 and DAX1 inh-2 0.
`COC(=O)[C@@]12CCCCC=C1N(CCc1ccc(Cl)cc1)C(=O)[C@H]2CC(=O)NCCCCc1ccccc1` gave hgDAF-12 ag 3, DAX1 inh-1 -1, ssDAF12 agonist -1 and hcDAF12 agonist 0.
Screening CC(C)c1nnc(NC(=O)c2cccc(NC(=O)C(F)(F)F)c2)s1 returned hgDAF-12 ag 12*, DAX1 inh-1 2, ssDAF12 agonist -1, hcDAF12 agonist 2 and DAX1 inh-2 3.
`CCOC(=O)c1[nH]c2c(c1-c1ccccc1)C(=O)CC(c1ccccc1)C2` (stereo unspecified) gave hgDAF-12 ag 6, DAX1 inh-1 2, ssDAF12 agonist -1, hcDAF12 agonist 0 and DAX1 inh-2 6.6*.
CC(C)(C)OC(=O)N1CCC(c2ccc[nH]2)(c2c[nH]c3ccccc23)CC1 was read as hgDAF-12 ag -4, DAX1 inh-1 1, ssDAF12 agonist 0 and hcDAF12 agonist 0.
Screening O=c1oc2ccccc2n1CSc1nc2ccccc2s1 returned hgDAF-12 ag 11*, DAX1 inh-1 3, ssDAF12 agonist 0, hcDAF12 agonist 4 and DAX1 inh-2 2.
Cc1ccc(S(=O)(=O)NC(CC(C)C)C(=O)NCCCn2nc(C)cc2C)cc1 (stereo unspecified) was read as hgDAF-12 ag -2, DAX1 inh-1 0, ssDAF12 agonist -1, hcDAF12 agonist -2 and DAX1 inh-2 0.
`COc1ccc2c(c1)CCCN2C(=O)C1CCCN(S(=O)(=O)c2cccc3cccnc23)C1` (stereo unspecified) gave hgDAF-12 ag -4, DAX1 inh-1 0, ssDAF12 agonist -1 and hcDAF12 agonist -1.
`CCOc1ccccc1C(=O)NCCNC(=O)c1ccccc1OCC` gave hgDAF-12 ag -1, DAX1 inh-1 0, ssDAF12 agonist -2, hcDAF12 agonist -1 and DAX1 inh-2 2.
CC(=O)Cn1nnc2sc(-c3ccccc3)cc2c1=O was read as hgDAF-12 ag 13*, DAX1 inh-1 3, ssDAF12 agonist 0, hcDAF12 agonist 5 and DAX1 inh-2 4.
Cc1cc(NS(=O)(=O)c2ccc(NC(=S)NCc3ccccc3)cc2)no1 was read as hgDAF-12 ag 0, DAX1 inh-1 0, ssDAF12 agonist -1, hcDAF12 agonist -1 and DAX1 inh-2 6.5*.
For O=C(O)CN1C(=O)/C(=C/C=C/c2ccccc2)SC1=S the results were hgDAF-12 ag 1, DAX1 inh-1 0, ssDAF12 agonist -1, hcDAF12 agonist 0 and DAX1 inh-2 1.
Screening CCOC(=O)[C@H]1[C@H]2COc3ccc(Br)cc3[C@H]2N2C(=O)CN(CCc3c[nH]c4ccccc34)C(=O)[C@@]12C returned hgDAF-12 ag -1, DAX1 inh-1 0, ssDAF12 agonist 0.9*, hcDAF12 agonist 2 and DAX1 inh-2 0.
COc1ccc2nc(NC(=O)CN3CCN(C)CC3)sc2c1 was read as hgDAF-12 ag 2, DAX1 inh-1 0, ssDAF12 agonist -1, hcDAF12 agonist 2 and DAX1 inh-2 1.
`CC1CCC(NC(=O)CCNC(=O)c2ccc(Br)cc2)CC1` (stereo unspecified) gave hgDAF-12 ag 10, DAX1 inh-1 4.3*, ssDAF12 agonist 0, hcDAF12 agonist 2 and DAX1 inh-2 1.
O=C(C(=O)N1CCC(CNS(=O)(=O)c2ccc3ccccc3c2)CC1)c1cc2ccccc2o1 was read as hgDAF-12 ag -1, DAX1 inh-1 -1, ssDAF12 agonist -1 and hcDAF12 agonist -1.
`Cc1ccc(CC(=O)Nc2cccc(C)n2)cc1` gave hgDAF-12 ag 5, DAX1 inh-1 2, ssDAF12 agonist 1.9*, hcDAF12 agonist 3 and DAX1 inh-2 2.
O=C(CCN1CCC(c2ccccc2)C1)c1cccs1 (stereo unspecified) was read as hgDAF-12 ag -1, DAX1 inh-1 0, ssDAF12 agonist -1, hcDAF12 agonist -1 and DAX1 inh-2 0.
`Cc1nc2sc(-c3ccccc3)cc2c(=O)n1/N=C/N(C)C` gave hgDAF-12 ag 11*, DAX1 inh-1 3, ssDAF12 agonist 0.9*, hcDAF12 agonist 3 and DAX1 inh-2 2.
CN(c1ccccc1C(=O)N1CCN(c2ccccc2)CC1)S(C)(=O)=O was read as hgDAF-12 ag 2, DAX1 inh-1 1, ssDAF12 agonist -1, hcDAF12 agonist 1 and DAX1 inh-2 2.
For Cc1ccc(CNC(=O)c2ccc[nH]2)cc1 the results were hgDAF-12 ag 2, DAX1 inh-1 1, ssDAF12 agonist -1, hcDAF12 agonist -2 and DAX1 inh-2 5.6*.
Cc1ccc(CNc2ccc3c(c2)ncn3C(C)C)cc1 was read as hgDAF-12 ag 7, DAX1 inh-1 2, ssDAF12 agonist -1, hcDAF12 agonist 1 and DAX1 inh-2 6.2*.
